Compound activity as filed in PubChem.
Cycloheximide cs = counter-screen hit for Shiga toxin inhibitors, cycloheximide; cell reporter, cycloheximide protein synthesis inhibition counterscreen; max response, %; hit rate 12% among 300,000; AID 2314; in the data active = max response mostly above about 13%, no sharp cut-off; inactive = mostly below about 14%; also: read at 38.3 µM for the half of the compounds with a filed dose; 0% is about no effect
Tb PYK inh = blocks Trypanosoma brucei pyruvate kinase | Potency, µM (titrated, usually from 76.8 µM), for inactives: at the highest dose activity, negative = inhibition, usual class: inhibitors | TbPYK enzyme, Kinase-Glo Plus ATP luminescence, 45 min | hit rate 0.12% among 410,000 | Q57TT1; also: potency is read from the fitted curve at half-maximal effect; % is scaled to controls: 0 for no effect and ±100 for the full control effect; nearly all actives have a fitted effect of over 50% in size
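Glycolytic pyruvate kinase of T. brucei was incubated with substrate, test compound and 130 uM ADP for 45 minutes at room temperature. Luminescent Kinase-Glo Plus signal was measured after 10 minutes.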
LmPK inhibitor = LmPK (Leishmania mexicana) enzyme inhibition; Q27686; purified LmPK, Kinase-Glo ATP luminescence, 1 h; Potency, µM (highest dose often 57.5 µM), for inactives: at the top dose activity change, negative = inhibition, actives largely listed as inhibitors; hit rate 0.37% among 290,000; AID 1721; also: potency is read from the fitted curve at half-maximal effect; % is scaled to controls: 0 for no effect and ±100 for the full control effect
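ATP generated from ADP (0.1 mM) and PEP (0.5 mM) by 0.1 nM LmPK over 1 h at room temperature (pH 7.2 imidazole buffer) was detected by coupled luciferase luminescence. Values were normalized to uninhibited and no-enzyme wells.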
Shiga toxin inh = inhibitors of Shiga toxin in Vero cells. Vero cells, Shiga toxin protein synthesis inhibition reporter. hit rate 9.2% among 290,000. inhibition, % at 38.7 µM. AID 2315; in the data active = inhibition mostly above about 28%, no sharp cut-off; inactive = mostly below about 43%; also: 0% is about no effect
FBPA Giardia inh = inhibitors of Giardia lamblia fructose-1,6-bisphosphate aldolase; A8B2U2; purified Giardia FBPA; Potency, µM (doses to about 59.6 µM), for the others: at the top dose activity, negative = inhibition, actives largely listed as inhibitors; hit rate 0.71% among 290,000; also: potency is read from the fitted curve at half-maximal effect; % is scaled to controls: 0 for no effect and ±100 for the full control effect; nearly all actives have a fitted effect of over 55% in size
Target sequence (A8B2U2 whole entry, looked up): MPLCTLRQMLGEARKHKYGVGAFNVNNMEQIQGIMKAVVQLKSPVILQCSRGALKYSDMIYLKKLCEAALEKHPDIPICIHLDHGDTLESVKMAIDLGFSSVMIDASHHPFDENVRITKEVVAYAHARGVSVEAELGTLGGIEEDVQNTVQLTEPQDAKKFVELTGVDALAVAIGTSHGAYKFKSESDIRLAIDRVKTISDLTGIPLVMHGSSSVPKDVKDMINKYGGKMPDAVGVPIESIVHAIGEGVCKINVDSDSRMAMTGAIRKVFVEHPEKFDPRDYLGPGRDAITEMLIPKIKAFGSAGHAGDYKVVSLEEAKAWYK
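Giardia FBPA (40 nM reagent) was preincubated 10 min at RT with compound (up to 57.5 uM final), then substrate plus GAPDH/TPI/NAD/arsenate coupling system with diaphorase/resazurin was added; resorufin fluorescence (525/598 nm) was read after 20 min.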
RE007 growth inh = less growth of the S. pombe RE007 Vpr strain | S. pombe RE007 Vpr strain, BacTiter-Glo ATP luminescence, 24 h | Potency, µM (highest dose often 92.2 µM), without a hit: top-dose activity change, negative = less growth, actives largely listed as inhibitors | hit rate 0.21% among 360,000; active = well fitted falling curve with a large enough effect; inconclusive = small, poorly fitted or top-dose-only effect; inactive = no such curve, though single readings can be large or run the other way; also: potency is read from the fitted curve at half-maximal effect; % is scaled to controls: 0 for no effect and ±100 for the full control effect; nearly all actives have a fitted effect of over 50% in size
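Fission yeast strain RE007, carrying one chromosomally integrated HIV-1 vpr copy, was seeded at OD 0.01 in PMG+AL medium with 23 nL pinned compound. After 24 h at 30 °C and 99% humidity, viability was read by BacTiter-Glo luminescence.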
* hit, by the source's call; ? = inconclusive; · = no result given; + = active, no number; ! = a repeat was not active; [ ] = another dose, or the depositor's remark. The entries come from a sample that favours hits as a whole. Unless noted, calls follow the shape of the dose curve; as a rule, active = well fitted curve in the direction sought with a large enough effect; inconclusive = small, poorly fitted or top-dose-only effect, or another doubt; inactive = no such curve, though single readings can be large; an effect the other way counts as inactive or inconclusive.

SMILES | Cycloheximide cs | Tb PYK inh | LmPK inhibitor | Shiga toxin inh | FBPA Giardia inh | RE007 growth inh
COc1cccc(OC)c1/C=C/C(=O)NC1CCCCC1 | 1 | 0% | 0% | 1 | 2% | -2%
CCOc1cc(/C=N/NC(=O)c2cccs2)ccc1OC(=O)N1CCOCC1 | 45* | 1% | -4% | 109* | 4% | 1%
C/C(=N/NC(=O)c1ccc2c(c1)OCO2)c1cccc([N+](=O)[O-])c1 | 31* | 2% | -8% | 37* | · | 0%
Cc1[nH]n(-c2ccccc2)c(=O)c1/C=N/NC(=O)c1ccc(O)cc1O | 29* | -2% | -9% | 68* | -24% | 4%
Cc1c2cnn(-c3ccccc3)c(=O)c2c(C)n1CCCC(=O)Nc1cccc(F)c1 | · | -5% | · | · | · | ·
Cc1ccc(CNC(=O)c2ccc(CSCc3ccccc3C)o2)cc1 | · | 0% | · | · | · | ·
Cc1ccc(NC(=O)c2noc3c2CCc2ccccc2-3)cc1 | 34* | -1% | -1% | 47* | 3% | -15%
COc1ccc2c(c1)oc(=O)c1c3ccccc3[nH]c21 | 62* | -2% | -29% | 57* | -6% | -7%
CCSc1ncc(Cl)c(C(=O)N(Cc2ccccc2)c2ccc(OC)cc2)n1 | · | 3% | · | · | · | ·
CCCCS(=O)(=O)N[C@@H](Cc1ccc(OCCCCC2CCNCC2)cc1)C(=O)O | · | 3% | · | · | · | ·
Cn1c2nc3ccccc3c-2nc2ccccc21 | · | -15% | · | · | · | -24%
Cc1nc2cnc(Oc3cccc(Cl)c3)nc2n(Cc2ccc(F)cc2)c1=O | · | · | · | · | 5% | ·
Cc1c(N(C)C)nc2ccccc2c1N | -5 | 9% | -8% | -11 | -2% | -2%
CCc1ccccc1NC(=O)CCNS(=O)(=O)c1ccc2c(c1)CCCC(=O)N2 | · | 1% | · | · | · | ·
CCc1nonc1NC(=O)c1oc2cc(Br)ccc2c1C | 15* | -1% | 11% | 19 | · | -1%
Nc1ccccc1Nc1cc(-c2ccccc2)[nH]n1 | 29* | -23% | -8% | 55* | -7% | 25%
Cc1nc(N2CCCC2)c2c(C(=O)Nc3ccc(C)c(Cl)c3)c(C)oc2n1 | · | 4% | · | · | · | ·
COc1ccc(NC2=CC(=O)N(C)C2=O)cc1 | 21 | -2% | -1% | + | -27% | -5%
Cc1ccc2[nH]c(C)c(/C=N/Nc3nc4ccccc4s3)c2c1 | 51* | 4% | 4% | 39 | 1% | -3%
CCOC(=O)c1cnc(-n2nc(C)cc2C)nc1NC1CCCC1 | -1 | -22% | 1% | -9 | -3% | -3%
CCC(=O)Nc1nc(-c2ccccc2)ns1 | 32* | · | 1% | 61* | -7% | 1%[3.69 µM]
CCSc1cc(C)nc2c(-c3ccccc3)cnn12 | 52* | 8% | -1% | 69* | -2% | -12%
CCCn1cnnc1CNC(=O)C1CCC(=O)N(CCc2cccc(F)c2)C1 (configuration not stated) | -1 | 6% | -4% | -5 | -4% | 10%
Fc1ccccc1OCCSc1ncnc2nc[nH]c12 | 36* | -3% | 1% | 76* | 2% | 1%
CCOC(=O)N1CCC(NC(=O)c2cnn(-c3ccc(F)cc3)c2-n2cccc2)CC1 | · | 1% | · | · | · | ·
SMILES | Cycloheximide cs | Tb PYK inh | LmPK inhibitor | Shiga toxin inh | FBPA Giardia inh | RE007 growth inh
Clc1ccc(-c2ncc3ccccn23)cc1 | 4 | 5% | 12% | 34 | 0% | -8%
N#C/C(=C\c1cccs1)C(=O)NCc1ccco1 | 39* | -1% | 4% | 56* | 0% | -8%
CN(C)S(=O)(=O)N1CCC(Oc2cccc(C(=O)NC3CCCCC3)c2)CC1 | 28 | -28% | -1% | 24 | · | 5%
O=C(Nc1cc(Br)ccc1O)c1cc(-c2ccc3c(c2)OCO3)on1 | 15* | -9% | 0% | 77* | 4% | 2%
O=C(C1CCC1)N1CCc2cc(S(=O)(=O)NCc3ccc(F)cc3)ccc21 | · | -7% | · | · | · | ·
O=C(NCc1ccccc1Cl)c1ccc2c(c1)N(Cc1ccccc1)C(=O)c1ccccc1S2 | · | 3% | · | · | · | ·
CCOC(=O)c1cccc(NC(=O)C2CCCN(S(=O)(=O)c3cc(Br)cc4c3N(C(=O)CC)CC4)C2)c1 (configuration not stated) | · | -4% | · | · | · | ·
Cc1cc(-c2ccncc2)n2ncc(-c3ccccc3)c2n1 | · | 1% | · | · | · | -18%
c1ccc(-c2nc3ccccc3o2)nc1 | 42* | 2% | -23% | 51* | 5% | 0%
CC1CCc2c(sc(NC(=O)c3ccccc3C(=O)O)c2C#N)C1 (configuration not stated) | 10 | 1% | 1% | 43 | -1% | 20%
Cc1ccc(NC(=O)c2cc(C)on2)cc1 | 56* | 0% | -14% | 62 | 1% | -4%
CCOC(=O)N1CCN(C(=O)CSc2nnc(-c3ccc(Cl)s3)o2)CC1 | -4 | · | 0% | -8 | 0% | ·
CC1=C(C(=O)Nc2ccc(C)cc2C)C(c2cccs2)n2nc(SCc3cccc(C)c3)nc2N1 (configuration not stated) | · | 4% | · | · | · | ·
O=C(Nc1nnc(C2CC2)s1)C1Cc2ccccc2CN1C(=O)c1ccco1 (configuration not stated) | 23* | -25% | 0% | 39* | -19% | -14%
Cc1ccc(S(=O)(=O)N2CCOCC2)cc1NC(=O)CNCC1CCCCC1 | -3 | -3% | 7% | -9 | ? | -12%
CC(C)(C)c1ccc(-c2nc(C#N)c(NCCCn3ccnc3)o2)cc1 | 9 | -4% | 6% | 10 | -1% | 5%
O=C(Nc1ccc(F)cc1)OCCN1CCN(Cc2ccccc2)CCC1=O | 11*! | 2% | -5% | 22 | -2%[89.2 µM] | -7%
COc1cc(/C=C2\COC/C(=C\c3ccc(O)c(OC)c3)C2=O)ccc1O | 33* | -5% | 11% | 37* | ? | 44%
CCCNC(=O)OC[C@@H]1O[C@H](CCO/N=C2\c3cc(OC)ccc3O[C@H](c3cccc(OC)c3)[C@H]2O)C=C[C@@H]1Oc1ccc(OC)cc1 | · | · | · | · | 1%[12.9 µM] | ·
Cc1ccccc1C(=O)N/N=C/c1ccc([N+](=O)[O-])s1 | -10 | -3% | 3% | -16 | -2% | -28%
O=C1c2ccccc2NC(c2ccc3c(c2)OCO3)N1O (configuration not stated) | 11 | -6% | 0% | 13 | 1% | -8%
